{"source": "PubChem BioAssay (EPA / NIEHS)", "note": "Activity calls are given as the source filed them. Rule for the calls: active = hit-call score of the fitted dose curve at least 0.9, where 1 is the maximum; inactive = score below 0.9.", "data": [{"read-out": "Cellular tumor antigen p53 (Homo sapiens) (UniProt P04637)", "experiment": "LTEA_HepaRG_TP53: Life Technologies and Expression Analysis (LTEA) Assay for Tumor Protein P53 (TP53) using HepaRG (AID 2283537)", "conditions": "mRNA level, 48 h; actives raise or lower the signal", "protocol": "LTEA_HepaRG is a cell based, multiplexed-readout assay that uses HepaRG, a human liver cell line, with measurements taken at 48 hours after chemical dosing on a 96-well plate.LTEA_HepaRG_TP53 is one of 102 assay component(s) measured in the LTEA HepaRG cell culture assay. It is a marker of Oxidative Stress.Data from the assay component LTEA_HepaRG_TP53 was analyzed into 1 endpoint. This assay endpoint, LTEA_HepaRG_TP53, was analyzed with bidirectional fitting relative to DMSO as the negative control and baseline of activity. Using a type of inducible reporter, measures of mRNA induction for gain or loss-of-signal activity can be used to understand regulation of transcription factor activity. To generalize the intended target to other relatable targets, this assay endpoint is annotated to the dna binding intended target family, where the subfamily is tumor suppressor.\nA total of 1060 chemcials from the ToxCast library were tested in eight-point concentration-response experiments. Cell culture and cytotoxicity assays were conducted at Thermo Fisher Scientific's Custom Services facility (Madison, WI). A single lot of human HepaRG cells (Thermo Fisher Scientific, Frederick, MD) was used for the cell culture experiments. 96-well format collagen type I coated plates of human HepaRG cells were prepared using established methods. Briefly, cryopreserved HepaRG cells were thawed, plated at a density of approximately 100,000 cells/well in HepaRG Thaw, Plate, and General Purpose media (HPRG770, Thermo Fisher Scientific), and incubated for 48 hours. 0.5% DMSO was selected as vehicle control to balance the requisite need of DMSO in HepaRG cultures to maintain differentiation (for example, baseline metabolism, proportions of hepatocytes vs. cholangiocytes), while enabling further hepatic receptor pathway activation (for example, PXR and CAR) in response to chemical exposure. 48 hours after plating, the culture medium was replaced with HepaRG Serum-Free Incudtion Media. Cells were exposed to each test chemical in duplicate and maintained in CO2 incubators for another 48 hours. Chemical plates were thawed to room temperature and 200x concentrations of treatment groups were prepared. 8-point conentration-reponse curves were made with the highest exposure at 100 uM, followed by half-log dilutions, all in 0.5% DMSO. Each test plate contained variouse controls, induction positive controls (1mM phenobarbital), cytotoxicity positive controls ([…] aflatoxin B1), vehicle controls (0.5% DMSO), and total lysis controls (0.5% DMSO). Cell morphology images were taken using an Essen IncuCyte FLR automated microscope, with six 96-well plates imaged in about 24 minutes. Images were captured and exported and JPEG files. Spent culture media was transfered to black-well plates for the LDH assay, and remaining media was sorted at -80 C for later use. Cells were treated with RLT buffer and frozen until shipped for gene expression analysis. Total RNA was isolated from the cell suspension in 75 uL of Buffer RLT (Qiagen, Germantown, MD 20874) by Quintiles/Expression Analysis (Durham, NC) using a custom isolation procedure. Total RNA from each plate well was transferred to a preamplification plate. Fluidigm's 96.96 Dynamic ArrayTM (Fluidigm, Amsterdam, the Netherlands) technology was used for gene expression analyses by quantitative reverse transcription polymerase chain reaction (qRT-PCR, performed by Quintiles/Expression Analysis, Durham, NC)89. Standard TaqManTM Assays (Applied Biosystems/ThermoFisher Scientific, Foster City, CA) were used to assess the expression of 93 genes selected based on their selectivity and sensitivity to important hepatic receptors known to be modulated by environmental chemicals; importance in human hepatocyte functionality; and hepatotoxicity. […]", "values": [{"smiles": "CCCCCCCCCCCCCCO", "outcome": "inactive"}, {"smiles": "O=S1(=O)CCCO1", "outcome": "inactive"}, {"smiles": "CCCCCCCC/C=C\\CCCCCCCC(=O)OC[C@@H](O)[C@H]1OC[C@H](O)[C@H]1O", "outcome": "inactive"}, {"smiles": "CCCCC(CC)C(=O)OCCOCCOCCOC(=O)C(CC)CCCC", "note": "(centres undefined)", "outcome": "inactive"}, {"smiles": "CCCCN1C(=O)[C@@H]([C@H](O)C2CCCCC2)NC(=O)C12CCN(Cc1ccc(Oc3ccc(C(=O)O)cc3)cc1)CC2", "outcome": "inactive"}, {"smiles": "CCCCOC(=O)c1ccccc1", "outcome": "inactive"}, {"smiles": "CCOC(N)=O", "outcome": "inactive"}, {"smiles": "CCCCCCCC1CCC(=O)O1", "note": "(centres undefined)", "outcome": "inactive"}, {"smiles": "O=C(O)c1ccc2c(c1)nc(C(=O)NC1CCN(C3CC3)CC1)n2Cc1cc(-c2ccc(Cl)s2)on1", "outcome": "inactive"}, {"smiles": "CCCCCCCCCC", "outcome": "inactive"}, {"smiles": "CC(C)c1nnc2ccc(-c3ocnc3-c3cc(F)ccc3F)cn12", "outcome": "inactive"}, {"smiles": "OCCOCCOCCO", "outcome": "inactive"}, {"smiles": "C[C@]12C=CC(=O)C=C1CC[C@H]1[C@@H]3C[C@@H](O)[C@](O)(C(=O)CO)[C@@]3(C)C[C@H](O)[C@@]12F", "outcome": "inactive"}, {"smiles": "CC(=O)c1ccccc1", "outcome": "inactive"}, {"smiles": "OC(CCl)CCl", "outcome": "inactive"}, {"smiles": "CCc1cccc(CC)c1N", "outcome": "inactive"}, {"smiles": "CCn1nc(C)c2c1C(=O)NCC(c1ccc(O)cc1)=N2", "outcome": "inactive"}, {"smiles": "CCCc1ccccc1", "outcome": "inactive"}, {"smiles": "NNC(=O)c1ccncc1", "outcome": "inactive"}, {"smiles": "CCN(CC)C(=S)SSC(=S)N(CC)CC", "outcome": "inactive"}, {"smiles": "CCCCCCCCN(C)C", "outcome": "inactive"}, {"smiles": "O=C1CN(N=Cc2ccc([N+](=O)[O-])o2)C(=O)N1", "outcome": "inactive"}, {"smiles": "CCc1ccc(O)c(C(C)(C)C)c1", "outcome": "inactive"}, {"smiles": "C=CN1CCCC1=O", "outcome": "inactive"}, {"smiles": "O=C(O)c1cccc(C[C@@H]2COc3ccc(OCc4nc5cc(F)ccc5s4)cc3[C@@H]2O)c1", "outcome": "inactive"}, {"smiles": "Cn1cc[nH]c1=S", "outcome": "inactive"}, {"smiles": "c1ccc2cc3ccccc3cc2c1", "outcome": "inactive"}, {"smiles": "CCCCCCCCCCCCCCCCOS(=O)(=O)O", "outcome": "inactive"}, {"smiles": "c1ccc2ncccc2c1", "outcome": "inactive"}, {"smiles": "c1ccc(C(O[C@@H]2CCCN(CCc3ccc4c(c3)OCO4)C2)c2ccccc2)cc1", "AC50": "75.4 µM (active)"}, {"smiles": "CC1(C)C(=O)N(Cl)C(=O)N1Cl", "outcome": "inactive"}, {"smiles": "NC(=O)NN=Cc1ccc([N+](=O)[O-])o1", "AC50": "9.92 µM (active)"}, {"smiles": "Cn1c(=O)c2[nH]cnc2n(C)c1=O", "outcome": "inactive"}, {"smiles": "OC(Cn1cncn1)(Cn1cncn1)c1ccc(F)cc1F", "outcome": "inactive"}]}]}
